SMILES strings stand for the structures. Calls of active or inactive are those of the source.

System in the first test: not listed separately
Briefly: forskolin-driven CRE-LacZ activity in PC12 – cell-based, CRE-LacZ reporter, forskolin-stimulated, primary screen (AID 1146).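 Further: PC12 cells with 6xCRE LacZ reporter stimulated by forskolin 10 µM; beta-galactosidase reporter signal reflecting CREB driven transcription.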 As to conditions: luminescence, 4.5 h, higher = more signal, called active from +8 up or from −8 down.
`CN1C(=O)C2C(C1=O)C1C=C(c3ccc(CO)cc3)C2C(C2CC2)N1C` (stereo not given): the z-score is 0.173 (inactive). Still for that read-out and setting: under `COCCCNC(=O)[C@@]1(CCS(=O)(=O)c2ccccc2)COC(c2ccc(OCCCO)cc2)=N1` stands -0.387 (inactive); under `COC(=O)[C@@]1(Cc2ccc(F)cc2)[C@H]2c3cc(C(=O)N4CCCC4)n(Cc4cc(F)cc5c4OCOC5)c3C[C@H]2CN1C(=O)c1ccccc1`, 0.755 (inactive). For `O=C1C[C@@](C(=O)NCc2ccccc2)(c2ccc([N+](=O)[O-])cc2)[C@@H](c2ccc(CO)cc2)N1C1CCCCC1`, the z-score was -0.932 (inactive).

`CCCCC(O)C1C=CC2C(=O)N(c3ccccc3)C(=O)C2N1Nc1ccc([N+](=O)[O-])cc1` (stereo not given): the z-score was -0.176 (inactive). Take `CC1CC/C=C\[C@H]2OC34C=CCN(C(C)(C)C)C(=O)[C@H]3N(CCCO)C(=O)[C@@H]4C2C(=O)O1` (stereo not given in full): the z-score is -0.539 (inactive). For the molecule `CCCCCC1=C2CNC(Cc3ccccc3)(C(=O)OC)C=C2C(C)C1=O` (stereo not given), the z-score was 2.19 (inactive). For `CCOC(=O)C1=C[C@@H](C(C)(C)C)N(S(=O)(=O)c2ccc(C)cc2)[C@H]1c1ccc(C#N)cc1`, the z-score was 0.624 (inactive). As for `COc1ccc([Si](C)(C)[C@@H]2[C@@H](CC(=O)N(CCO)Cc3ccccc3)O[C@]3(C(=O)N(Cc4ccc(I)cc4)c4ccccc43)[C@H]2C)cc1`, the z-score is -0.905 (inactive).

On to `C=CCNC(=O)[C@H]1[C@@H]2C(=O)O[C@@H](c3ccccc3)[C@@H](c3ccccc3)N2[C@@H](c2ccccc2OCCO)[C@]12C(=O)N(C(=O)OCCOC)c1ccc(C#Cc3ccc(OC)cc3)cc12`, for which the z-score was -0.261 (inactive). On the same count and under the same terms, under `CCOC(=O)C[C@H]1[C@H](OC(=O)c2cc3ccccc3oc2=O)[C@@H](NC(=O)CC(C)C)c2cc(OCCCO)ccc2N1C(=O)Cc1ccc(OC)cc1` stands -0.505 (inactive); under `O=C(NC1CC1)[C@@H]1c2ccccc2C(=O)N(CC23CC4CC(CC(C4)C2)C3)[C@H]1c1ccc(CO)cc1`, -0.049 (inactive).

`C=CCN1C(=O)[C@@]2(O[C@@H](CCn3cc([C@H](O)c4ccccc4)nn3)[C@H]([Si](C)(C)c3ccc(OC)cc3)[C@H]2C)c2cc(N3C(=O)c4cccc5cccc3c45)ccc21`: the z-score was -0.592 (inactive).

Consider `CCOC(=O)C[C@H]1[C@H](OC(=O)c2ccccc2-c2ccccc2)[C@@H](NC(=O)c2ccc3ccccc3c2)c2cc(OCCCO)ccc2N1C(=O)Cc1ccc(OC)cc1`, for which the z-score is 0.654 (inactive). Still for that read-out and setting: under `COC(=O)[C@@]1(Cc2ccc(OC)cc2)[C@H]2c3cc(C(=O)N4CCCC4)n(Cc4ccc(Cl)c(C(F)(F)F)c4)c3C[C@H]2CN1C(=O)c1ccccc1` stands -0.218 (inactive); under `CCCC[C@H]1C[C@@H]1[C@@H]1N(C(C)=O)[C@H](c2cccc(OC)c2)CC12CC2`, -0.0157 (inactive). The same measure, in the same setting: under `COc1ccc(CCNC(=O)[C@@H]2c3ccccc3C(=O)N(Cc3ccccc3OC)[C@H]2c2ccc(CO)cc2)cc1` stands -1.12 (inactive); under `O=C1C=C(c2ccccc2)C(=O)C2=C1CC([C@H]1Oc3ccccc3S(=O)(=O)N3CCC[C@@H]13)=CC2`, 20.1 (active). Still for that read-out and setting: under `COCCOC(=O)N1C(=O)[C@@]2(c3cc(C#Cc4ccc(OC)cc4)ccc31)[C@H](c1ccc(OCCO)cc1)N1[C@H](c3ccccc3)[C@H](c3ccccc3)OC(=O)[C@H]1[C@@H]2C(=O)NC[C@H](O)c1ccccc1` stands 0.003 (inactive).

In the next test the target is Streptavidin (Streptomyces avidinii) (UniProt P22629). Description: compounds binding control protein streptavidin – biophysical, small-molecule microarray, 635/667 nm fluorescence, artefact control for SMM compound annotation, primary screen (AID 1147).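 Further: signal reflects streptavidin binding to arrayed compounds as a control protein.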 As to conditions: higher = more signal.
Streptavidin (Streptomyces avidinii), sequence (P22629 whole entry, looked up): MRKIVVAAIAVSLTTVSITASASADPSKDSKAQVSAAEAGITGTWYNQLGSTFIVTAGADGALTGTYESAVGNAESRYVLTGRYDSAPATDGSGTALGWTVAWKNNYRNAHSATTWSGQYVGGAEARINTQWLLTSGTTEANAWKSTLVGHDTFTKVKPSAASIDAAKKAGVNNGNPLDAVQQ
Turning to `CC(C)C(O)C1C=CC2C(=O)NC(=O)C2N1Nc1ccccn1` (stereo not given), the composite z-score is 0.0669. On the same count and under the same terms, under `C=CCC(OC(C)=O)[C@@H]1[C@@H](N(Cc2cccc3ccccc23)C(=O)c2ccc(-c3ccccc3)cc2)c2cc(OCCCO)ccc2N1C(=O)Cc1ccc2ccccc2c1` (stereo not given in full) stands 0.911; under `COc1cc(CO)cc(I)c1O[C@H]1C=C(C(=O)NCCO)C[C@@H]2O[C@H]12`, 0.717. In turn, `CC(C)[Si](C#CCCc1ccccc1)(O[C@H](c1ccccc1)c1cn(Cc2ccccc2)nn1)C(C)C` had a composite z-score of 1.61. In the case of `O=C1[C@H]2C=C(I)[C@H](C[C@@H]2c2ccccc2)[C@@]12CO2`, the composite z-score was -0.144. Still for that read-out and setting: then `C=C(/C(=C/C[C@@H](OC(C)=O)c1cccc(OCCO)c1)c1cnc2ccccc2c1)C(C)C`, with 0.208. `COCCOC(=O)N1C(=O)[C@@]2(c3cc(C#CCC(C(=O)OC)C(=O)OC)ccc31)[C@H](C(=O)Nc1nc3ccccc3s1)[C@H]1C(=O)O[C@H](c3ccccc3)[C@H](c3ccccc3)N1[C@@H]2c1ccc(OCCO)cc1` gave a composite z-score of 0.532. The same measure, in the same setting: then `C=CCNC(=O)[C@H]1[C@@H]2C(=O)O[C@@H](c3ccccc3)[C@@H](c3ccccc3)N2[C@@H](c2ccc(OCCO)cc2)[C@]12C(=O)Nc1ccccc12`, with 0.917. Consider `COC(=O)[C@@]1(Cc2ccc(F)cc2)[C@H]2c3cc(C(=O)N(C)C)n(CCc4ccc(O)c(O)c4)c3C[C@H]2CN1C(=O)c1ccccc1`, for which the composite z-score was determined as 0.365. As to `C=CC[C@@]12N=C(c3ccc(OCCCO)cc3)O[C@@H]1c1ccccc1N(CCC)C2=O`, the composite z-score was -0.0328. For `O=C(NC1CC1)[C@@H]1c2ccccc2C(=O)N(Cc2ccc(OC(F)(F)F)cc2)[C@H]1c1ccc(CO)cc1`, the composite z-score is -0.894. On the same count and under the same terms, then `COC(=O)[C@@]1(Cc2ccc(OC)cc2)[C@H]2c3cc(C(=O)N4CCCC4)n(Cc4ccc(C(F)(F)F)nc4)c3C[C@H]2CN1C(=O)c1ccccc1`, with -0.012; and `CCC(CC)C(O)C1C=CC2C(=O)N(c3ccccc3)C(=O)C2N1Nc1ccccc1F` (stereo not given), with 0.292; and `C=C(COC)C(=O)CC[C@@H](OC(C)=O)c1ccccc1OCCO`, with -0.507.

The molecule `[N-]=[N+]=Nc1ccccc1[C@@H]1OC(c2ccc(OCCCO)cc2)=N[C@]1(CCS(=O)(=O)c1ccccc1)C(=O)NCC(O)CO` (stereo not given in full) showed a composite z-score of 1.54. The same measure, in the same setting: then `COCCCNC(=O)[C@@]1(Sc2ccc(C)cc2)CC(=O)N(Cc2ccccc2C(F)(F)F)[C@@H]1c1ccc(CO)cc1I`, with -0.503.

`COc1ccc([Si](C)(C)[C@H]2[C@H](CC(=O)N3Cc4ccccc4C[C@H]3CO)O[C@@]3(C(=O)N(C)c4ccccc43)[C@@H]2C)cc1` gave a composite z-score of 0.783. On the same count and under the same terms, then `CN1C(=O)C2C(C1=O)C1C=C(c3ccc(CO)cc3)C2C(C2CC2)N1C` (stereo not given), with -0.095; and `COCCCNC(=O)[C@@]1(CCS(=O)(=O)c2ccccc2)COC(c2ccc(OCCCO)cc2)=N1`, with 2.53; and `COC(=O)[C@@]1(Cc2ccc(F)cc2)[C@H]2c3cc(C(=O)N4CCCC4)n(Cc4cc(F)cc5c4OCOC5)c3C[C@H]2CN1C(=O)c1ccccc1`, with 1.57. Still for that read-out and setting: under `O=C1C[C@@](C(=O)NCc2ccccc2)(c2ccc([N+](=O)[O-])cc2)[C@@H](c2ccc(CO)cc2)N1C1CCCCC1` stands -0.0057. The same measure, in the same setting: under `CCCCC(O)C1C=CC2C(=O)N(c3ccccc3)C(=O)C2N1Nc1ccc([N+](=O)[O-])cc1` (stereo not given) stands 0.736; under `CC1CC/C=C\[C@H]2OC34C=CCN(C(C)(C)C)C(=O)[C@H]3N(CCCO)C(=O)[C@@H]4C2C(=O)O1` (stereo not given in full), -0.561.

Regarding `CCCCCC1=C2CNC(Cc3ccccc3)(C(=O)OC)C=C2C(C)C1=O` (stereo not given), the composite z-score worked out at 0.0482. Molecule `CCOC(=O)C1=C[C@@H](C(C)(C)C)N(S(=O)(=O)c2ccc(C)cc2)[C@H]1c1ccc(C#N)cc1` returned a composite z-score of 0.948. The same measure, in the same setting: under `COc1ccc([Si](C)(C)[C@@H]2[C@@H](CC(=O)N(CCO)Cc3ccccc3)O[C@]3(C(=O)N(Cc4ccc(I)cc4)c4ccccc43)[C@H]2C)cc1` stands 0.349; under `C=CCNC(=O)[C@H]1[C@@H]2C(=O)O[C@@H](c3ccccc3)[C@@H](c3ccccc3)N2[C@@H](c2ccccc2OCCO)[C@]12C(=O)N(C(=O)OCCOC)c1ccc(C#Cc3ccc(OC)cc3)cc12`, 0.12; under `CCOC(=O)C[C@H]1[C@H](OC(=O)c2cc3ccccc3oc2=O)[C@@H](NC(=O)CC(C)C)c2cc(OCCCO)ccc2N1C(=O)Cc1ccc(OC)cc1`, 0.0665.

In turn, `O=C(NC1CC1)[C@@H]1c2ccccc2C(=O)N(CC23CC4CC(CC(C4)C2)C3)[C@H]1c1ccc(CO)cc1` returned a composite z-score of 0.189. Consider `C=CCN1C(=O)[C@@]2(O[C@@H](CCn3cc([C@H](O)c4ccccc4)nn3)[C@H]([Si](C)(C)c3ccc(OC)cc3)[C@H]2C)c2cc(N3C(=O)c4cccc5cccc3c45)ccc21`, for which the composite z-score is -0.253.

As to `CCOC(=O)C[C@H]1[C@H](OC(=O)c2ccccc2-c2ccccc2)[C@@H](NC(=O)c2ccc3ccccc3c2)c2cc(OCCCO)ccc2N1C(=O)Cc1ccc(OC)cc1`, the composite z-score is -0.0096.

The molecule `COC(=O)[C@@]1(Cc2ccc(OC)cc2)[C@H]2c3cc(C(=O)N4CCCC4)n(Cc4ccc(Cl)c(C(F)(F)F)c4)c3C[C@H]2CN1C(=O)c1ccccc1` gave a composite z-score of 1.59. The same measure, in the same setting: under `CCCC[C@H]1C[C@@H]1[C@@H]1N(C(C)=O)[C@H](c2cccc(OC)c2)CC12CC2` stands 0.361; under `COc1ccc(CCNC(=O)[C@@H]2c3ccccc3C(=O)N(Cc3ccccc3OC)[C@H]2c2ccc(CO)cc2)cc1`, 0.628; under `O=C1C=C(c2ccccc2)C(=O)C2=C1CC([C@H]1Oc3ccccc3S(=O)(=O)N3CCC[C@@H]13)=CC2`, 0.429. On the same count and under the same terms, then `COCCOC(=O)N1C(=O)[C@@]2(c3cc(C#Cc4ccc(OC)cc4)ccc31)[C@H](c1ccc(OCCO)cc1)N1[C@H](c3ccccc3)[C@H](c3ccccc3)OC(=O)[C@H]1[C@@H]2C(=O)NC[C@H](O)c1ccccc1`, with 0.769.
